Assay results taken from PubChem BioAssay AID602410 (Johns Hopkins Ion Channel Center, 2012).
Out of some 340,000 compounds screened, about 2,800 (0.82%) were called active.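 Rule for the calls: active = B-score under library mean minus 4 SD, starting fluorescence ratio at most library mean plus 5 SD; inactive = the rest.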 The entries come from a sample that favours actives as a whole.

Biological target: Potassium channel subfamily K member 3 (Homo sapiens) (UniProt O14649)
Test: blockers of TASK1 two-pore potassium channel – CHO cells, FluxOR thallium flux, B-score, primary screen (AID 602410);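 for B-score: more negative B-score means stronger inhibition of thallium flux through KCNK3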
Settings: CHO-KCNK3 thallium flux, FluxOR fluorescence, at 10 µM; active compounds read low

Chain of Potassium channel subfamily K member 3 (Homo sapiens) (O14649 whole entry, looked up): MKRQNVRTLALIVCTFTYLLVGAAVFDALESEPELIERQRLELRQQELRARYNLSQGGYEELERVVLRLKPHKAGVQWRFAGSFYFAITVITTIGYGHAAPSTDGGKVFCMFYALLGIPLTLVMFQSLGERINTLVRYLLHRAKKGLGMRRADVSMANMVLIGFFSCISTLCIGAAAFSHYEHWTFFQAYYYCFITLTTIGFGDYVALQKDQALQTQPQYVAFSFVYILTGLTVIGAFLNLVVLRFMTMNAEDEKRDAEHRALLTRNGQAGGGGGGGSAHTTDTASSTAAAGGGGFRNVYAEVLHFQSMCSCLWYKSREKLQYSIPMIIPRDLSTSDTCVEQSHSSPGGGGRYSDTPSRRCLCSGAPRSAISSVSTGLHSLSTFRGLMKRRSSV

Structure (SMILES)	B-score
O=C(COC(=O)CNS(=O)(=O)c1ccccc1)NC12CC3CC(CC(C3)C1)C2	inactive
COc1ccc(CNC(=O)CNC(=O)c2sc3ccccc3c2Cl)cc1OC	inactive
C[n+]1ccccc1C1CCCC/C1=N\Nc1ccc([N+](=O)[O-])cc1[N+](=O)[O-] (stereo not drawn)	inactive
COc1cccc(C(O)c2nc3ccccc3n2C)c1 (stereo not drawn)	inactive
COc1ccccc1N1CCN(C(=O)c2cc3c(-c4ccc(Cl)cc4)nn(C)c3s2)CC1	-10.1 (active)
COc1ccccc1C(=O)NCC(=O)NCCSc1ccc(Br)cc1	inactive
CCC(C)Sc1nc2c(c(=O)[nH]c(=O)n2C)n1CC(O)COc1cccc2ccccc12 (stereo not drawn)	inactive
CC(=O)OCC(=O)C1(O)CCC2C3CC(C)C4=CC(=O)CCC4(C)C3C(O)CC21C (stereo not drawn)	inactive
CCOCc1c(C(=O)N2CCN(Cc3ccc(Br)s3)CC2)oc2ccccc12	inactive
CC(NC(=S)Nc1ccccc1)C(c1cccs1)N1CCOCC1 (stereo not drawn)	inactive
Cc1nc(N2CCN(c3ccccn3)CC2)c2c(C)c(C(=O)Nc3ccc(F)cc3)sc2n1	-13 (active)
COc1cccc(CN(C)CC(O)COC(c2ccccc2)c2ccccc2C)c1 (stereo not drawn)	-12.7 (active)
COc1ccccc1N(CC(=O)N1CCCCC1)S(=O)(=O)c1ccccc1	inactive
O=[N+]([O-])c1cc([N+](=O)[O-])c(Oc2cc(F)cc(F)c2F)cc1NN1CCCCC1	inactive
Cc1cccc2c1-c1sc(C(=O)NCCCN3CCc4ccccc4C3)cc1CO2	-9.55 (active)
CC(C)(C)C(=O)Nc1c(Br)c(C2CC2)nn1-c1ccccc1	inactive
O=C(CS(=O)(=O)Cc1ccccc1)Nc1cccnc1	inactive
COC(=O)c1cccc(-n2[nH]nnc2=S)c1	inactive
CC(=O)c1ccc(NC(=O)C(C)NCc2ccc(Cl)cc2)cc1 (stereo not drawn)	inactive
CCCn1nnc(NC(=O)COc2ccc(CC)cc2)n1	inactive
C=C1CCC(N(O)c2cc(C)on2)C(=C)CCC2C1CC2(C)C (stereo not drawn)	inactive
COCc1cc(C(C)=O)ccc1OC	inactive
CCCc1cc(=O)[nH]c(SCC(=O)N2CCN(S(=O)(=O)c3ccc(C)cc3C)CC2)n1	inactive

Structure (SMILES)	B-score
CC(C)(CCl)C(=O)Nc1ccc(Sc2ccc(F)cc2)cc1	-12 (active)
CCc1ccc(-n2c(=S)sc3c(=O)n(-c4ccccc4OC)c(=S)[nH]c32)cc1	-11 (active)
CCSc1nsc(NC(=O)Nc2cccc(C(C)=O)c2)n1	inactive
CC(=O)Nc1ccc(NC(=O)COC(=O)c2ccccc2C(=O)c2ccccc2)cc1	inactive
O=C(CC1NCCNC1=O)Nc1ccc(Oc2ccccc2)cc1 (stereo not drawn)	inactive
COc1ccc(NC(=O)c2sccc2SCC#N)cc1	inactive
c1ccc2c(NCC3CCCO3)nc(-c3ccncc3)nc2c1 (stereo not drawn)	inactive
CC(=O)c1c(C)c[nH]c1C	inactive
Oc1ccc(-c2nc3ccccc3nc2-c2ccc(O)cc2O)c(O)c1	inactive
CCCOc1ccc2c3c(c(=O)oc2c1OCCC)CCC3	-11.4 (active)
CC(Oc1cccc(NC(=O)c2cccs2)c1)C(=O)c1ccccc1 (stereo not drawn)	-11.3 (active)
CC(=O)C1=C(C)NC(C)=C(C(C)=O)C1c1cn(-c2ccccc2)nc1-c1cccs1	inactive
C#CCOCCOCCOCCNc1nc(N2CCN(C(=O)C(Cc3ccc(O)cc3)n3cc(C(N)CC(C)C)nn3)CC2)nc(N2CCN(C(=O)C(Cc3ccc(O)cc3)n3cc(C(N)C(C)CC)nn3)CC2)n1 (stereo not drawn)	inactive
Cc1ccnc(N2C(=O)c3ccccc3C2Nc2ccc3c(c2)OCCO3)c1 (stereo not drawn)	inactive
COc1ccc(Cl)cc1NC(=O)NCC1CCN(Cc2ccccc2F)CC1	inactive
COC(=O)c1ccc(-n2cnc3ccccc32)nc1	inactive
Cc1cc2c(=O)n(CC(=O)NCC(=O)Nc3ccc(C(C)C)cc3)cnc2s1	inactive
CCOC(=O)N1CCC(N(CCOC)C(=O)Nc2ccc(C)c(C)c2)CC1	inactive
CCCC(=O)Nc1ccc(Cl)c(NC(=O)c2ccc(Br)o2)c1	-9.33 (active)
CSc1nnc2c(n1)OC(c1ccsc1)N(C(C)=O)c1ccccc1-2 (stereo not drawn)	-9.55 (active)
CCc1ccc(C(=O)CSc2nnc(C)c(=O)[nH]2)cc1	inactive
NS(=O)(=O)c1ccc(N2C(=O)C3C4CC(C(Br)C4Br)C3C2=O)cc1 (stereo not drawn)	inactive
Oc1ccc(/C=N/Nc2nc(-c3ccccc3F)nc3ccccc23)c(O)c1	-11 (active)

Structure (SMILES)	B-score
COc1ccccc1N1CCN(/N=C\C(Br)=C\c2ccccc2)CC1	-9.41 (active)
Cc1ccc(CN(C)Cc2cc(=O)oc3cc(C)c(Cl)cc23)cc1	inactive
Cc1ccc(CSc2nsc(C)c2C#N)cc1	inactive
CCOc1ccc(C(CC(=O)O)NC(=O)C23CC4CC(CC(C4)C2)C3)cc1OC (stereo not drawn)	inactive
CC(C)OCCCNC(=O)c1ccc(C2SCC(=O)N2Cc2ccco2)cc1 (stereo not drawn)	inactive
Cc1ccc2nc(COc3ccc(N(C)S(=O)(=O)c4ccccc4)cc3)cc(=O)n2c1	inactive
Cc1nc2ccccc2c(=O)n1NC(=O)c1ccc(Cl)c([N+](=O)[O-])c1	inactive
Cc1ccc(C(=O)Nc2ccc3c(c2)OCCO3)cc1S(=O)(=O)N1CCOCC1	inactive
Cc1ccc(S(=O)(=O)NCc2cn3ccsc3n2)c(C)c1	-20.8 (active)
COc1cc(C(=S)NCc2ccccc2)cc(Br)c1O	inactive
COc1ccccc1-n1c(=S)[nH]c2c(sc(=S)n2-c2ccc(C)cc2C)c1=O	inactive
CC(=O)Nc1ccc(S(=O)(=O)NCCC(=O)N2CCN(c3ccccc3Cl)CC2)cc1	inactive
Cc1cccc(NC(=O)CN2CCCN(S(=O)(=O)c3ccc(Br)s3)CC2)c1	-11.4 (active)
Cc1cccc(C(=O)NC(=S)N2CCN(c3ccc([N+](=O)[O-])cc3)CC2)c1	inactive
COc1ccc(N2CCN(C(=O)CNC(=O)c3ccc(Br)o3)CC2)cc1	inactive
O=C(NC1CCC(O)CC1)c1ccccc1OCc1ccc(F)cc1 (stereo not drawn)	inactive
O=C(N/N=C/c1cccc(OCc2ccccc2)c1)c1ccc(Br)o1	-9.25 (active)
Cc1cccc(C)c1N1CCN(S(=O)(=O)N2CCOCC2)CC1	inactive
CCC(C(=O)NCCC(C)C)N(Cc1ccccc1Cl)C(=O)c1snc(C(N)=O)c1N (stereo not drawn)	inactive
N#Cc1c(NC(=O)CCCN2C(=O)c3ccccc3C2=O)oc(-c2ccccc2)c1-c1ccccc1	inactive
Cc1[nH]c(C)c(S(=O)(=O)N2CCN(c3cccc(C(F)(F)F)c3)CC2)c1C(=O)N1CCCC1	inactive
CCOc1ccc(CCNC(=O)COC(=O)c2ccc(F)c(S(=O)(=O)N3CCOCC3)c2)cc1OCC	inactive
